This is an account of results in PubChem BioAssay.

As usually defined, the inhibition is the relative decrease from the control value, in per cent.

PEG-3, sequence (Q6IN02 whole entry, looked up): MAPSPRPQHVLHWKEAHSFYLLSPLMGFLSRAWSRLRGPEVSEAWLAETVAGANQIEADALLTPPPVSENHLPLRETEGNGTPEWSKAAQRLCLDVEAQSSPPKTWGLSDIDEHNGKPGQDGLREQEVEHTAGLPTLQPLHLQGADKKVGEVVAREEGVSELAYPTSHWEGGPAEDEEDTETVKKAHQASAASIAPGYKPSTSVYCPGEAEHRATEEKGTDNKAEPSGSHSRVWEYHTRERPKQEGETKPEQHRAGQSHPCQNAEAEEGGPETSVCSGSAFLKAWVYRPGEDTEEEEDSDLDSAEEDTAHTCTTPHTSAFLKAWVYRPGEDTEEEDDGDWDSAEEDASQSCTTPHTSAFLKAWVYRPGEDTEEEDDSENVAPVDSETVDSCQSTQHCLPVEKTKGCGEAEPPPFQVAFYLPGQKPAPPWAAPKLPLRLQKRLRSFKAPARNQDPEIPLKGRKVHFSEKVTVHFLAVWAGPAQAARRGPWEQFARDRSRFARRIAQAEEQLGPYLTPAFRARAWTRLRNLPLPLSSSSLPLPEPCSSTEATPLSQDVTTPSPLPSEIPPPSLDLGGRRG

This assay addresses PEG-3 (UniProt Q6IN02). Put plainly: inhibition of PEG-3 promoter-driven reporter – cell-based, HeLa, luciferase, CREF/GAPDH counter-screen panel, dose response (AID 624167). As to conditions: CREF/GAPDH counter-screens; HeLa PEG-Prom luciferase reporter, overnight, run 1, dose range 1, at 100 µM (top of the series) unless noted. (A counterscreen serves to expose hits that act by an unwanted route or on another target.)
With `Cc1ccc(C2=NC(=O)/C(=C/c3cc(O)c(O)c(Br)c3)S2)cc1`, the inhibition was determined as 88.6%.
Under `COc1ccc(CCNC(=O)C(=O)NCC2CCCN2S(=O)(=O)c2ccccc2)cc1OC` (stereo unspecified) stands 97.2%; under `O/N=C(\c1ccc(Cl)cc1Cl)c1ncc(C(F)(F)F)cc1Cl`, 86%.
On to `C/C(=N\N=C(N)N)c1ccc(Cl)c(Cl)c1`, for which the inhibition was determined as 102%.
Regarding `Cc1ccc2cccc(OCC(=O)Nc3cccc(S(=O)(=O)N4CCCC4)c3)c2n1`, the inhibition turned out to be 94.5%.
Turning to `CC(=O)Nc1cccc(-c2cc(NC=O)c3ncc(-c4ccc(C(C)=O)cc4)n3c2)c1`, the inhibition was determined as 12.8%.
Regarding `COc1ccc(-c2cc(C(=O)Nc3ccccc3N3CCOCC3)c3ccccc3n2)cc1OC`, the inhibition was found to be 2.08%.
In the case of `C[C@@H](C(=O)Nc1ccc2c(c1)OCCO2)n1c(=O)[nH]c2ccccc2c1=O` it was 53.8%; in that of `CCN(CC)CCOc1ccc(/C(=C(/Cl)c2ccccc2)c2ccccc2)cc1`, 102%; in that of `Cc1cc(C)c(CN2CCN(CCCn3cnc(C(=O)Nc4ccc(C)c(C)c4)n3)CC2)c(C)c1`, 102%.
Consider `COCC(C)n1c(C)cc(C(=O)COC(=O)c2cccn2C)c1C` (stereo unspecified), for which the inhibition came to 75.2%.
As to `COc1ccc(-c2nc3c(C(=O)NCCN(C)C)cccc3c3ccccc23)cc1`, the inhibition was 102%.
Regarding `CCN1CCN(Cc2ccc(NC(=O)c3cc(NC(=O)c4ccno4)cc(OC)c3)cc2C(F)(F)F)CC1`, the inhibition turned out to be 95.5%.
For `CCOC(=O)c1c(NC(=O)CSc2nnnn2-c2ccccc2OCC)sc2c1CC(C)(C)NC2(C)C`, the inhibition came to 98.8%.
Regarding `CC(C)(C)c1ccc(/C=N/Nc2ccc(C(=O)O)cc2)cc1`, the inhibition amounted to 89%.
Under `Cc1cc(C)c2nc(N(CCCN(C)C)C(=O)c3ccc(S(=O)(=O)N4CCCCCC4)cc3)sc2c1` stands 102%.
